SARS PLpro yeast-1: blocks SARS-CoV papain-like protease in a yeast assay; S. cerevisiae expressing SARS-CoV PLpro, growth rescue; Potency, µM (titrated, usually from 32.9 µM), hits mostly activators; actives 0.19% (n = 330,000); calls by dose curve; further: nearly all actives have a fitted effect of over 55% in size
Sm TGR block: inhibitors of Schistosoma mansoni thioredoxin glutathione reductase; Q962Y6; purified TGR, DTNB reduction, TNB absorbance 405 nm; Potency, µM (titrated, usually from 114 µM), most hits filed as inhibitors; actives 3% (n = 360,000); AID 485364; active means well fitted inhibition curve with a large enough effect; inconclusive means small, poorly fitted or top-dose-only effect; inactive means no such curve, though single readings can be large or run the other way; further: nearly all actives have a fitted effect of over 60% in size
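Kinetic colorimetric format: TGR-catalysed, NADPH-driven DTNB reduction monitored via TNB absorbance. Enzyme dispensed at 20 nM; compound exposure 15 min at room temperature before reaction start.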
SARS PLpro yeast-2: Validates SARS-CoV PLpro inhibitor hits in yeast | shares compounds with SARS PLpro yeast-1 | yeast expressing SARS-CoV PLpro, growth phenotype rescue | calls only | actives 19% (n = 1,000); call rule not given here
Of the large screens only hits and unclear results are named; the others gave an inactive call (follow-up assays come after a bar, where shown). This is a sample that favours compounds with a hit; in the whole collection about 3% have one here.

COc1ccccc1CNC(=O)CCS(=O)(=O)c1ccc2c(c1)CC(C)N2C(=O)C1CC1 (centres undefined)	none
Cc1onc(-c2ccccc2)c1C(=O)NC(=S)NNC(=O)c1ccccc1O	SARS PLpro yeast-1 4.5µM | SARS PLpro yeast-2 inactive
COc1cc(NC(=O)CC2C(=O)N(c3cccc(C)c3)C(=O)N2Cc2ccc(F)cc2)cc(OC)c1 (centres undefined)	none (no result: SARS PLpro yeast-1)
CCOc1ccc(/C=C2/C(=O)N(c3ccc(OC)cc3)C(=S)N2CC(=O)OC)cc1OCC	none
Nc1c(Cl)ncnc1N/N=C/c1ccc2ccccc2n1	none (no result: SARS PLpro yeast-1) | SARS PLpro yeast-2 inactive
COc1ccc(OC)c(C2/C(=C(/O)c3ccc(C)cc3)C(=O)C(=O)N2Cc2ccco2)c1 (centres undefined)	SARS PLpro yeast-1 10µM | SARS PLpro yeast-2 inactive
Cc1ccccc1CNC(=O)CN1CCSc2ccccc21	none (no result: SARS PLpro yeast-1)
CCCCCCCC1=CC2=CC(=O)C(C)(OC(C)=O)C(=O)C2=CN1CCc1ccccc1 (centres undefined)	none
Cc1ccc(Sc2ccc([N+](=O)[O-])cc2[N+](=O)[O-])nc1	Sm TGR block inconclusive
CCC(=O)Nc1cccc(C2=NOC3(C2)C[C@@H](C(N)=O)N(C(=O)C(c2ccccc2)c2ccccc2)C3)c1 (some centres undefined)	none
C[C@]12CC[C@@H]3c4ccc(O)cc4CC[C@H]3[C@@H]1C[C@@H](O)[C@@H]2O	none
Cc1ccc(-c2nnn(CC(=O)N(c3ccccc3)C(C(=O)NC3CCCC3)c3ccncc3)n2)o1 (centres undefined)	none
COc1ccc(CCNC2CC(=O)N(CCc3ccccc3)C2=O)cc1OC (centres undefined)	none
CC(C)(C)N(Cc1ccccc1)C(=O)COC(=O)C1CCCCC1	SARS PLpro yeast-1 3.2µM (no result: Sm TGR block) | SARS PLpro yeast-2 inactive
CC(C)(C)c1cc(C(=O)N/N=C/c2ccccc2O)n(-c2ccccc2)n1	SARS PLpro yeast-1 14µM | SARS PLpro yeast-2 inactive
COc1cc(Cl)c(C)cc1NC(=O)CSc1nc2c(c(=O)[nH]1)CCCC2	none (no result: SARS PLpro yeast-1)
Cc1cccc(C(=O)Nc2cccc(OCc3cc(=O)n4ccccc4n3)c2)c1	none (no result: SARS PLpro yeast-1)
Cc1ccc(S(=O)(=O)c2nnn3c2nc(Nc2ccc(C(C)C)cc2)c2sccc23)cc1C	none (no result: SARS PLpro yeast-1)
COc1ccc(C)cc1NC(=O)NCc1cccn1Cc1ccccc1	none (no result: SARS PLpro yeast-1)
Cc1ccc(SCC(=O)Nc2ccc(O)c(-c3nc4cc(C)ccc4o3)c2)cc1	none (no result: SARS PLpro yeast-1)
CSc1ccc(CNC(=O)c2ccc3c(c2)N(C)C(=O)C2CCCCN32)cc1 (centres undefined)	none (no result: SARS PLpro yeast-1)
Cc1cc(/C=N/NC(N)=S)c(C)n1-c1ccc(Cl)cc1	SARS PLpro yeast-1 11µM | SARS PLpro yeast-2 inactive
C/C(=N\NC(=O)c1cc(-c2cccnc2)nc2ccccc12)c1ccccc1O	SARS PLpro yeast-1 10µM | SARS PLpro yeast-2 active
O=C(C1CCCCC1)N(Cc1cccnc1)c1nc2c(F)cc(F)cc2s1	none (no result: SARS PLpro yeast-1)
CN1CCN(Cc2cc(Cl)c3cccnc3c2OC(=O)c2cccs2)CC1	SARS PLpro yeast-1 11µM | SARS PLpro yeast-2 inactive
CCn1c(C(=O)N2CCCC(C(=O)N3CCN(c4cc(C)ccc4C)CC3)C2)cc2sccc21 (centres undefined)	none (no result: SARS PLpro yeast-1)
Cc1ccc(-n2ccnc(NCCc3ccc(S(N)(=O)=O)cc3)c2=O)cc1C	none (no result: SARS PLpro yeast-1)
NC(=O)c1ccc(Oc2ccc(Cl)c3ccccc23)c([N+](=O)[O-])c1	SARS PLpro yeast-1 4.5µM | SARS PLpro yeast-2 inconclusive
O=c1[nH]cnc2c1cnn2Cc1ccccc1Cl	none
Cn1cc(S(=O)(=O)N2CCCC2)cc1C(=O)Nc1ccc(C(F)(F)F)cc1	none (no result: SARS PLpro yeast-1)
CCOc1ccc(NC(=O)NC2CCOC(C)(C)C2)cc1 (centres undefined)	SARS PLpro yeast-1 inconclusive | SARS PLpro yeast-2 inactive
Cc1nn(-c2ccccc2)c(C)c1/C=N/NC(=O)CSc1nnc(SCc2ccccc2Cl)s1	SARS PLpro yeast-1 inconclusive | SARS PLpro yeast-2 active
COc1ccc(NC(=O)C2=C(C)Nc3c(C(=O)Nc4ccc(C)cc4)cnn3C2c2cccc(Cl)c2)cc1 (centres undefined)	none (no result: SARS PLpro yeast-1)
COc1cccc(-n2ccn(CC(=O)Nc3ccccc3F)c(=O)c2=O)c1	none (no result: SARS PLpro yeast-1)
O=C(CSc1nc(-c2ccco2)cc(C(F)(F)F)n1)Nc1ccc2c(c1)OCO2	SARS PLpro yeast-1 inconclusive | SARS PLpro yeast-2 active
CC(=O)NC(c1ccc(C)cc1)c1cc(Cl)c2cccnc2c1O (centres undefined)	SARS PLpro yeast-1 inconclusive | SARS PLpro yeast-2 active
COc1ccccc1/C=C1\SC(=S)N(CCC(=O)NC2=NCCS2)C1=O	SARS PLpro yeast-1 4µM | SARS PLpro yeast-2 inactive
O=C(O)c1cc(-c2ccccc2)nn1Cc1ccccc1	none (no result: SARS PLpro yeast-1)
CCOC(=O)COc1ccc(CC)cc1C(=O)c1ccn2nc(-c3ccc(F)cc3)cc2n1	none (no result: SARS PLpro yeast-1)
CCCN1C/C(=C/c2ccc3c(c2)OCO3)C(=O)/C(=C/c2ccc3c(c2)OCO3)C1	SARS PLpro yeast-1 14µM, Sm TGR block inconclusive | SARS PLpro yeast-2 inactive
CCC(CC)c1nn2c(=O)cc(COc3ccc(NC(=O)c4ccc(Cl)cc4)cc3)nc2s1	none (no result: SARS PLpro yeast-1)
CCN(CC)C(=O)c1sc2c(c1C)c(=O)n(-c1ccc(C)c(C)c1)c(=O)n2Cc1cc(=O)n2c(C)cccc2n1	none (no result: SARS PLpro yeast-1)
COCCC1CCCCN1C(=O)c1cc(COc2ccc(-n3cncn3)cc2)on1 (centres undefined)	SARS PLpro yeast-1 inconclusive | SARS PLpro yeast-2 inactive
O=C(CC(SCCO)c1ccc2c(c1)OCO2)c1cccs1 (centres undefined)	none
CNC(=S)N/N=C/c1cc(C)ccc1C	none
Cc1ccc(C)c(S(=O)(=O)NCCc2csc(-c3ccc(Cl)cc3)n2)c1	none (no result: SARS PLpro yeast-1)
Cc1ccccc1Cn1c2ccccc2c2cnn(CC(=O)NC(C)CCc3ccccc3)c(=O)c21 (centres undefined)	none (no result: SARS PLpro yeast-1)
CSc1ccc(CCNC(=O)CCn2c(=O)c3cccn3c3cccnc32)cc1	none (no result: SARS PLpro yeast-1)
Cc1ccc(C)c(S(=O)(=O)c2cn(Cc3ccccc3)c3cc(F)c(F)cc3c2=O)c1	none (no result: SARS PLpro yeast-1)
CCn1nnc2cc(C(=O)Nc3ccc(Cl)cc3C)ccc21	none (no result: SARS PLpro yeast-1)
CSC1=NC2(CCN(C(=O)NC3CCCCC3)CC2)N=C1c1ccc(C)c(C)c1	none (no result: SARS PLpro yeast-1)
CCN1C(=O)C(Cc2nc3ccccc3c(=O)n2-c2ccccc2)c2cc(Br)ccc21 (centres undefined)	none (no result: SARS PLpro yeast-1)
O=C(CCNC(=O)c1ccccc1Cl)Nc1ccc(Cl)c(C(F)(F)F)c1	SARS PLpro yeast-1 3.5µM | SARS PLpro yeast-2 inactive
COC(=O)C1=C(c2ccc(-c3ccccc3)c(F)c2)C[C@@H]2CC[C@H]1N2C(=O)NC1CC1	SARS PLpro yeast-1 inconclusive | SARS PLpro yeast-2 inactive
CCc1cc(C(=O)c2ccc(OC)cc2)c(N)s1	none
C=CCN(CC=C)C(=S)NC(=O)/C=C/c1ccccc1	SARS PLpro yeast-1 2.8µM | SARS PLpro yeast-2 inactive
Fc1ccccc1OCCCCCN1CCCC1	SARS PLpro yeast-1 2.5µM | SARS PLpro yeast-2 inactive
COc1ccc(CNS(=O)(=O)c2ccc(N3CCCCS3(=O)=O)cc2)cc1	none (no result: SARS PLpro yeast-1)
O=C(/C=C/c1ccc(F)cc1)NCCc1ccc2c(c1)OCCO2	SARS PLpro yeast-1 4µM | SARS PLpro yeast-2 inactive
Cc1ccc(-n2c(SCCC(C)C)nc3sc4c(c3c2=O)CC(C)(C)OC4)cc1	none (no result: SARS PLpro yeast-1)
Cc1cc(F)ccc1NC(=O)Cn1cc(S(=O)(=O)NC(C)C)c(S(=O)(=O)NC(C)C)c1	none (no result: SARS PLpro yeast-1)
CC1CC(C)(C)NC(=S)N1CC(=O)NCc1ccc(F)cc1 (centres undefined)	none
CCN(CC)C(=O)c1cccc(NC(=O)C2=COCCO2)c1	SARS PLpro yeast-1 2.2µM | SARS PLpro yeast-2 inactive

Screening data as filed in PubChem.
